# Test results taken from PubChem BioAssay AID720697 (Broad Institute, 2013).
# Results with a measured potency or affinity are listed apart. Records with an inconclusive call do not appear. Active and inactive are the calls of the source.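 How the source made its calls: active means signal loss with fitted half-maximal concentration at or below twice the top valid tested dose in every test run; inconclusive means runs disagree, flat 30 to 70% signal loss, or poor fit; inactive means all runs flat, opposite direction, or potency beyond limit.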
# Assay: general mammalian cell viability loss – inhibitor set, cherry-pick, set 2, cytotoxicity control for miR-122 modulator project, dose response (AID 720697)
# Conditions: HEK293T viability, CellTiter-Glo luminescence, 48 h; series mostly up to 26 µM
row,SMILES,outcome
1,CN1C(=O)c2cc(NC(=O)c3cccs3)ccc2OC[C@@H]2O[C@@H](CC(=O)N3CCOCC3)CC[C@H]21,inactive
2,CC(=O)N=c1scc(-c2ccccc2)n1-c1cccc(O)c1,inactive
3,COCC(=O)Nc1ccc2c(c1)C(=O)N(C)[C@@H]1CC[C@H](CC(=O)NCc3ccccc3F)O[C@H]1CO2,inactive
4,C/C=C/c1ccc([C@@H]2[C@@H](CNC(=O)CC)N(Cc3ccccn3)[C@H]2CO)cc1,inactive
5,Cc1ccc(S(=O)(=O)Nc2ccc3c(c2)C(=O)N(C)[C@@H]2CC[C@H](CC(=O)NCCc4ccncc4)O[C@@H]2CO3)cc1,inactive
6,CNC(=O)C[C@@H]1CC[C@H]2[C@@H](COc3ccc(NC(=O)C(C)C)cc3C(=O)N2C)O1,inactive
7,O=C(Nc1nc(-c2cc3ccccc3o2)cs1)c1ccc(S(=O)(=O)N2CCCC2)cc1,inactive
8,Cc1cccc(NC(=O)Nc2ccc3c(c2)C(=O)N(C)[C@@H]2CC[C@H](CC(=O)NCc4ccccc4Cl)O[C@H]2CO3)c1,inactive
9,CC(C)(C)c1cc(NCCCn2ccnc2)n2ncc(-c3ccc(Cl)cc3)c2n1,inactive
10,c1ccc(-c2nnc3n2CCCC3)cc1,inactive
11,C[C@H]1CN([C@@H](C)CO)S(=O)(=O)c2ccc(C#CC3CCCCC3)cc2O[C@@H]1CN(C)C,inactive
12,CCCC(=O)Nc1ccc2c(c1)C(=O)N(C)[C@@H]1CC[C@H](CC(=O)NCCN3CCCCC3)O[C@H]1CO2,inactive
13,OC[C@H]1[C@@H](c2ccccc2)[C@H](CNCC2CCC2)N1CC1CC1,inactive
14,CCCNC(=O)N1C[C@@H]2[C@H](c3ccccc31)[C@@H](CO)N2C(=O)C1CCOCC1,inactive
